# Results as given in PubChem BioAssay (NCATS).
# “And” between values parts separate entries of the source, which are not always exact repeats. Equal values may be shown once. Inconclusive results are not listed. Where a call stands in place of a potency, no number is given. A number with no mark means an inactive call. The source made the active and inactive calls. Calls follow the shape of the dose curve; as a rule, active = well fitted curve in the direction sought with a large enough effect; inconclusive = small, poorly fitted or top-dose-only effect, or another doubt; inactive = no such curve, though single readings can be large; an effect the other way counts as inactive or inconclusive.
# Key:
# [1] = Quantitative highthroughput screen to assess conditional lethalithy of NOMO1 cells grown in RPMI1640 with dialyzed fetal bovine serum (RPMI+ds) (AID 1963877); also: nearly all actives have a fitted effect of over 30% in size; as to Viability: series mostly up to about 46 µM
# Outline: (§1)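 Each medium arm—HPLM with 10% dialyzed FBS, or RPMI1640 with 5 mM glucose and 10% untreated or dialyzed FBS—was screened against an 11-point, 3-fold compound titration for 48 h at 37 °C, with CellTiter-Glo luminescence as endpoint.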
# [2] = Quantitative highthroughput screen to assess conditional lethalithy of NOMO1 cells grown in Human Plasma-Like Medium with dialyzed fetal bovine serum (HPLM+ds) (AID 1963878); also: nearly all actives have a fitted effect of over 35% in size
# Outline: as §1
# [3] = molecular target: Cytochrome P450 3A7 (Homo sapiens) (UniProt P24462); experiment: Cytochrome P450 family 3 subfamily A member 7 (CYP3A7) small molecule antagonists: luciferase biochemical qHTS assay (AID 1963596); also: nearly all actives have a fitted effect of over 40% in size
# Outline: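 Compounds were screened in qHTS format for interference with CYP3A7 turnover of a proluciferin substrate. Reactions ran 1 h at room temperature after NADPH regeneration solution was added, then luciferin product was detected by luminescence.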
# [4] = Viability qHTS for spleen associated tyrosine kinase inhibitor (SYKi) drug resistant MV4-11 cells (AID 1963824); also: nearly all actives have a fitted effect of over 35% in size
# Outline: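 CellTiter-Glo luminescence, read 10 min after reagent addition, reports viability after a 72 hr compound exposure. Cells are an MV4-11 line made resistant to SYK inhibition, seeded at 500 per well onto compound-containing plates.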
# [5] = Cellular viability qHTS for adrenocortical cancer (ACC) cell line SW-13 (AID 1963989); settings: SW-13 ACC cells viability, CellTiter-Glo, 48 h; activity (max response): hits give low values; also: nearly all actives have a fitted effect of over 65% in size;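 as to activity (max response): cells grown in serum-free medium with ITS supplement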
# Outline: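 IC50 and maximal-response values come from four-parameter logistic fits of titration data. SW-13 cells in serum-free medium received compounds (up to 46 uM final) for 48 h before CellTiter-Glo luminescence.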
# [6] = Cellular viability qHTS for adrenocortical cancer (ACC) cell line NCI-H295R (AID 1963990); also: nearly all actives have a fitted effect of over 60% in size
# Outline: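 Adrenocortical carcinoma cells, suspended at 300 000 cells/mL in serum-free DMEM plus ITS, rested overnight before pin transfer of compound. After two days' incubation, ATP-dependent luminescence was recorded and curve-fitted.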
# Potency is read from the fitted curve at half-maximal effect.
# Sequence of Cytochrome P450 3A7 (Homo sapiens) (P24462 whole entry, looked up): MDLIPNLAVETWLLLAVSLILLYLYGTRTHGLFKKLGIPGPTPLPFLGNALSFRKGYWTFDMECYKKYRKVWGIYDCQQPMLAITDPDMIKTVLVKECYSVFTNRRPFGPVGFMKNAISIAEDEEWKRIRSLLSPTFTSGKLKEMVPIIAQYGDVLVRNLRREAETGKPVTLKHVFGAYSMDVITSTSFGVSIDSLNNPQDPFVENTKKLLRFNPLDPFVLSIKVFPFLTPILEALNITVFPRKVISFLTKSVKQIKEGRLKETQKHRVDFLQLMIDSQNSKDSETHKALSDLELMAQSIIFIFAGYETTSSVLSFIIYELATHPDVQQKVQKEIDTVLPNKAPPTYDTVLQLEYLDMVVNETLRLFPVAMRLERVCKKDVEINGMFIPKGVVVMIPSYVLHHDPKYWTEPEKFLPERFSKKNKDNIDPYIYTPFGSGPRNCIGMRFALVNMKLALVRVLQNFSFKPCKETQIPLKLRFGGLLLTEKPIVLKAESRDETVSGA
smiles,measurement,setting,value
Nc1c2c(nc3ccccc13)CCCC2,Potency,[1],14.8 µM (active)
CCn1cc(C(=O)O)c(=O)c2ccc(C)nc21,Potency,[1],inactive
CC(C)NCC(O)COc1ccc(CCOCC2CC2)cc1 (stereo not given),Potency,[2],16.6 µM (active)
O=C1NC(O)CCN1[C@@H]1O[C@H](CO)[C@H](O)[C@H]1O (stereo not given in full),Potency,[2],20.9 µM (active)
NS(=O)(=O)Cc1noc2ccccc12,Potency,[3],inactive
same,Potency,[4],inactive
same,activity (max response),[5],1.85%
same,Potency,[6],inactive
O=C(NCCN1CCOCC1)c1ccc(Cl)cc1,Potency,[3],inactive
same,Potency,[4],inactive
same,activity (max response),[5],1.07%
same,Potency,[6],inactive
Cc1c(F)cc2c(=O)c(C(=O)O)cn3c2c1CCC3C (stereo not given),Potency,[3],inactive
same,Potency,[4],inactive
same,activity (max response),[5],-2.48%
same,Potency,[6],inactive
NC[C@H]1O[C@H](O[C@H]2[C@H](O[C@@H]3O[C@H](CO)[C@@H](O)[C@H]3O)C(O)[C@H](N)C[C@@H]2N)[C@H](N)[C@@H](O)[C@@H]1O (stereo not given in full),"activity change, negative = inhibition",[3],16.1% [at 11.5 µM]
same,"viability, % of control",[4],95.3% [at 9.25 µM]
same,activity (max response),[5],8.3%
same,"activity change, negative = viability loss",[6],0.419% [at 9.17 µM]
CN[C@@H](C)C(=O)N[C@H](C(=O)N1CCC[C@H]1c1nc(C(=O)c2ccc(F)cc2)cs1)C1CCCCC1,Potency,[3],14.1 µM (active)
same,Potency,[4],1.05 µM (active)
same,activity (max response),[5],-7.41%
same,Potency,[6],inactive
Cc1cc(=O)n(-c2ccccc2)n1C,Potency,[3],inactive
same,Potency,[4],inactive
same,activity (max response),[5],4.16%
same,Potency,[6],inactive
C=C(C)C(=O)OCC(O)CO (stereo not given),Potency,[3],inactive
same,Potency,[4],inactive
same,activity (max response),[5],-4.84%
same,Potency,[6],inactive
Nc1ncnc2c1ncn2Cc1c(F)cccc1Cl,Potency,[3],inactive
same,Potency,[4],inactive
same,activity (max response),[5],6.36%
same,Potency,[6],inactive
Cc1c(C(N)=O)cc([N+](=O)[O-])cc1[N+](=O)[O-],Potency,[3],inactive
same,Potency,[4],inactive
same,activity (max response),[5],-7.83%
same,Potency,[6],inactive
OCCc1ccccc1,Potency,[3],inactive
same,Potency,[4],inactive
same,activity (max response),[5],10.1%
same,Potency,[6],inactive
C[C@H](N)[C@H](O)c1cccc(O)c1,Potency,[3],inactive
same,Potency,[4],inactive
same,activity (max response),[5],0.409%
same,Potency,[6],inactive
CN=C(N)NC(=O)Nc1c(C)cccc1C,Potency,[3],inactive
same,Potency,[4],inactive
same,activity (max response),[5],-3.82%
same,Potency,[6],inactive
CCOC(=O)c1cccc(N)c1,Potency,[3],27.5 µM (active)
same,Potency,[4],inactive
same,activity (max response),[5],-1.69%
same,Potency,[6],inactive
O=C(O)CC1CCC(c2ccc(-c3ccc(Nc4ccc(C(F)(F)F)nc4)cn3)cc2)CC1 (stereo not given),Potency,[3],inactive
same,Potency,[4],18.6 µM (active)
same,activity (max response),[5],-23.1%
same,Potency,[6],inactive
Cc1cccc(C)c1NC(=O)CN1CCCC1,Potency,[3],inactive
same,Potency,[4],5.96 µM (active)
same,activity (max response),[5],3.45%
same,Potency,[6],inactive
CNC(=O)Oc1ccc2c(c1)[C@]1(C)CCN(C)[C@@H]1N2C,Potency,[3],inactive
same,Potency,[4],inactive
same,activity (max response),[5],16.2%
same,Potency,[6],inactive
CC(=O)NO,Potency,[3],inactive
same,Potency,[4],inactive
same,activity (max response),[5],11.6%
same,Potency,[6],inactive
COc1cc2nc(-c3cc(F)ccc3O)nc(N[C@@H]3CNC[C@H]3C(C)(C)O)c2cc1OC,Potency,[3],inactive
same,Potency,[4],11.6 nM (active) and 5.3 nM (active)
same,Potency,[5],6.31 µM (active)
same,Potency,[6],6.31 µM (active)
O=C(c1ccco1)N1CCNCC1,Potency,[3],inactive
same,Potency,[4],inactive
same,activity (max response),[5],-4.62%
same,Potency,[6],inactive
NCCCNCCSP(=O)(O)O,"activity change, negative = inhibition",[3],11.1% [at 11.5 µM]
same,"viability, % of control",[4],105% [at 9.25 µM]
same,activity (max response),[5],1.65%
same,"activity change, negative = viability loss",[6],0.548% [at 9.17 µM]
CC[C@@H](CO)NCCN[C@@H](CC)CO,Potency,[3],inactive
same,Potency,[4],inactive
same,activity (max response),[5],14%
same,Potency,[6],inactive
CCN(CC)CCNC(=O)c1ccc(NC(C)=O)cc1,Potency,[3],inactive
same,Potency,[4],inactive
same,activity (max response),[5],-7.72%
same,Potency,[6],inactive
CNCCc1ccccn1,Potency,[3],inactive
same,Potency,[4],inactive
same,activity (max response),[5],13.5%
same,Potency,[6],inactive
COc1cc2[nH]c(=O)[nH]c(=O)c2cc1OC,Potency,[3],inactive
same,Potency,[4],inactive
same,activity (max response),[5],11.4%
same,Potency,[6],inactive
COC(=O)c1nc(Cl)c(Cl)nc1N,Potency,[3],inactive
same,Potency,[4],0.596 µM (active)
same,Potency,[5],8.2 µM (active)
same,Potency,[6],0.103 µM (active)
CC(C)(C)NC[C@H](O)COc1nsnc1N1CCOCC1,Potency,[3],inactive
same,Potency,[4],inactive
same,activity (max response),[5],-5.85%
same,Potency,[6],inactive
CNCc1ccc(C)c(NC(=O)c2ccc(Nc3nc(-c4ccccc4)c4ccccc4n3)cc2)c1,Potency,[3],inactive
same,Potency,[4],7.42 µM (active)
same,Potency,[5],28.2 µM (active)
same,Potency,[6],6.31 µM (active)
COCCOCC(OC)OC,Potency,[3],inactive
same,Potency,[4],inactive
same,activity (max response),[5],10.1%
same,Potency,[6],inactive
CC(=O)OCC(=O)[C@@]12N=C(C)O[C@@H]1C[C@H]1[C@@H]3CCC4=CC(=O)C=C[C@]4(C)[C@H]3[C@@H](O)C[C@@]12C,Potency,[3],inactive
same,Potency,[4],inactive
same,activity (max response),[5],11.7% and 0.528%
same,Potency,[6],inactive
